CD40 NFkB inh = CD40 pathway inhibition in BL2 cells. BL2 NF-kB luciferase reporter, CD40L-induced, 4 h. inhibition, % at 10 µM. 83,000 compounds, 0.94% hits;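 active = mean inhibition of at least 50% with a set share of replicates also reaching that level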
Each line names hits and unclear results; the compound was inactive in the other large screens; [ ] = dose if it differs, or a comment. Shown is part of a subset that was picked to be rich in hits.

Cc1noc(C)c1S(=O)(=O)N(C)C[C@@H]1OCCCC[C@H](C)Oc2ccc(NS(=O)(=O)c3cn(C)cn3)cc2C(=O)N([C@H](C)CO)C[C@@H]1C	none
COc1ccc2c3c([nH]c2c1)[C@@H](CO)N(S(=O)(=O)c1cn(C)cn1)CC31CCN(CC2CCCCC2)CC1	none
O=C(C[C@@H]1CC[C@@H]2[C@H](COC[C@@H](O)CN2CCC(F)(F)F)O1)NCc1ccc(Oc2ccccc2)cc1	none
C[C@H]1CN(C)C(=O)c2cccc(NS(C)(=O)=O)c2O[C@H]1CN(C)C	none
O=C(O)CCC(=O)c1ccc2c(c1)OCCO2	none
c1ccc(CCSc2nccn2-c2ccccc2)cc1	CD40 NFkB inh active
CCC1=C(CC2NCCc3ccccc32)CC2c3cc(OC)c(OC)cc3CCN2C1 (centres undefined)	CD40 NFkB inh 55
C[C@@H]1CN([C@H](C)CO)C(=O)Cc2cc(NS(=O)(=O)c3ccc(F)cc3)ccc2O[C@H]1CN(C)CC1CCCCC1	CD40 NFkB inh 59
COc1ccc(OC)c2sc(N(CCCN(C)C)C(=O)CCS(=O)(=O)c3ccccc3)nc12	CD40 NFkB inh 81.2
O=C(C[C@H]1CC[C@H]2[C@@H](COC[C@H](O)CN2Cc2cc(F)ccc2F)O1)NCc1ccc(Oc2ccccc2)cc1	none
COc1cc(SC)ccc1-c1nc2ccncc2[nH]1	none
C=C1C(=O)OC2C=C(CO)C3OC3C3OC3(C)CC(OC(=O)/C(=C/C)COC(C)=O)C12 (centres undefined)	CD40 NFkB inh 101
O=C(CCN1CCC(c2ccccc2)C1)c1ccccc1 (centres undefined)	none
N#Cc1ccc(-c2ccc3c(c2)[C@@H]2[C@@H](CCN2C(=O)C2CC2)[C@@H](CO)N3)cc1	none
C[C@H](CO)N1C[C@H](C)[C@@H](CN(C)C(=O)C2CCOCC2)Oc2ncc(C#CCc3ccccc3)cc2C1=O	none
CCOC(=O)/C=C/S(=O)(=O)c1ccc(NC(C)=O)cc1	CD40 NFkB inh 110
N#C[C@@H]1[C@@H](c2ccc(C#Cc3ccccc3F)cc2)[C@H](CO)N1C(=O)C1CC1	none
CNC[C@@H]1Oc2ccc(NC(C)=O)cc2C(=O)N(C)C[C@@H]1C	none
CC(C)OC(=O)N(C)C[C@@H]1OCc2ccccc2-c2ccccc2C(=O)N([C@@H](C)CO)C[C@H]1C	none
CCCC#Cc1ccc2c(c1)[C@H]1[C@H](CCN1C(=O)C1CC1)[C@H](CO)N2	none
O=C(C[C@H]1C[C@H]2c3cc(NC(=O)Cc4ccncc4)ccc3O[C@H]2[C@H](CO)O1)NCc1cc(F)ccc1F	none
Cc1cc(Br)ccc1SCC(=O)Nc1cccnc1	none
c1ccc2sc(-c3ccc4c(c3)OCO4)nc2c1	CD40 NFkB inh 53
O=C(Nc1ccccn1)c1ccc(S(=O)(=O)N2CCCC2)cc1	none
COc1cc(C(=O)OC2CCN(C)CC2)cc(OC)c1OC	none
COc1ccc2[nH]c(=O)c(CN(Cc3cccs3)S(=O)(=O)c3cccc4nsnc34)cc2c1	CD40 NFkB inh 55.4
CC(C)C#Cc1ccc([C@H]2[C@@H](C#N)N(C(=O)c3cccc(F)c3)[C@@H]2CO)cc1	none
CNC[C@H]1Oc2c(NC(C)=O)cccc2C(=O)N(C)C[C@@H]1C	none
COCCn1c(C)cc(C(=O)COC(=O)c2ccc(-n3nc(C)cc3C)cc2)c1C	none
O=C(Nn1cnnc1)c1cc2c(s1)CCCC2	none
CCCNC(=O)C[C@@H]1CC[C@H]2[C@@H](COc3ccc(NC(=O)NCCC)cc3C(=O)N2C)O1	none
COc1ccc(NC(=O)N(C)C[C@H]2OCc3cn(nn3)CCCC(=O)N([C@H](C)CO)C[C@H]2C)c(OC)c1	none
Cc1noc(C)c1S(=O)(=O)Nc1ccc2c(c1)CC(=O)N([C@H](C)CO)C[C@H](C)[C@@H](CN(C)Cc1ccc(Oc3ccccc3)cc1)O2	none
C[C@@H]1CN([C@H](C)CO)C(=O)c2ccccc2-c2ccccc2CO[C@@H]1CN(C)Cc1cccc2c1OCCCO2	none
O=C(CN1C(=O)NC(c2ccccc2)(c2ccccc2)C1=O)Nc1cccnc1Cl	none
CN(C)C(=O)c1ccc(-c2ccc(C3[C@@H]4CN(C(=O)Cc5ccccc5)C[C@H]3N4)cc2)cc1 (some centres undefined)	none
O=C(NC1Cc2ccccc2C1)[C@H]1[C@H](CO)[C@H]2Cn3c(ccc(C4=CCCCC4)c3=O)[C@@H]1N2CC1CC1	none
CCc1nnc(NC(=O)c2cc3c(s2)CCCCC3)s1	none
COCC(=O)N1[C@H](C#N)[C@@H](c2ccc(-c3cccc(F)c3)cc2)[C@@H]1CO	none
CSc1nsc(SC)c1C(N)=O	CD40 NFkB inh 78
C[C@H]1CN([C@@H](C)CO)C(=O)CCCn2cc(nn2)CO[C@H]1CN(C)C(=O)c1cc(-c2ccccc2)on1	none
O=C(C1CCOCC1)N1C[C@@H]2N[C@H](C1)C2c1ccc(/C=C/c2ccccc2)cc1 (some centres undefined)	none
CC(=O)N1C[C@@H]2C(c3ccccc3)[C@H](C1)N2C(C)=O (some centres undefined)	none
Cn1cnc(S(=O)(=O)N2CC[C@@H]3[C@H]2c2cc(C#CC4CCCC4)ccc2N[C@@H]3CO)c1	none
COC(=O)[C@H]1[C@H](CO)[C@H]2Cn3c(ccc(-c4ccccc4)c3=O)[C@H]2N1CC1CCCCC1	none
CCOC(=O)c1c(-c2ccc(C)o2)csc1NC(=O)CN1CCC(C(N)=O)CC1	none
C[C@@H]1CCCCO[C@H](CN(C)Cc2ccc(C(F)(F)F)cc2)[C@H](C)CN([C@@H](C)CO)C(=O)c2cc(NC(=O)Nc3cccc4ccccc34)ccc2O1	none
COC(=O)c1ccccc1NC(=O)c1noc2c1CCCC2	none
C/C=C/c1ccc([C@@H]2[C@@H](CNC(=O)c3ccccc3)N(C(C)=O)[C@H]2CO)cc1	none
Cn1cc(C(=O)c2ccccc2)cc1-c1nc2ccccc2n1C	none
CCNC(=O)COC(=O)c1ccc(-c2nc3ccccc3s2)s1	none
O=C(CN1C(=O)c2cccc([N+](=O)[O-])c2C1=O)OCC(=O)N1CCCCC1	CD40 NFkB inh 60.9
CCCn1c(C)cc(C(=O)CN2C(=O)c3ccccc3S2(=O)=O)c1C	CD40 NFkB inh 52.6
C[C@H]1CCCCO[C@H](CN(C)C(=O)C2CCCCC2)[C@@H](C)CN([C@@H](C)CO)C(=O)c2cc(NS(=O)(=O)c3ccccc3)ccc2O1	none
C[C@@H]1CN([C@H](C)CO)C(=O)c2cc(NC(=O)CCN3CCOCC3)ccc2O[C@H]1CN(C)Cc1ccc(C(F)(F)F)cc1	none
CSc1nsc(SC)c1C(=O)OCC(F)(F)F	none
Cc1cnc2c(N)cc(C)c(C)c2c1	CD40 NFkB inh 90
C[C@@H]1CN([C@@H](C)CO)C(=O)c2cc(NC(=O)Nc3ccc(F)cc3)ccc2O[C@@H]1CN(C)S(=O)(=O)c1ccc(Cl)cc1	none
COC(=O)c1ccc(N)cc1O	none
CCNC(=O)[C@@H]1[C@@H](CO)[C@@H]2Cn3c(ccc(-c4ccccc4)c3=O)[C@@H]2N1C(=O)C1CCC1	none
